In article PMC11574364:

Experiments:
Assay in all cases: protein domain microarray probed with biotinylated miRNA; Domain array: 20 mM Tris-HCl pH 7.4, 200 mM KCl, 0.2 mM EDTA, 0.05% NP40, 2 ug/ul heparin, overnight 4 C. ORF array: PBS pH 7.0 with RNase inhibitor, 100 ng RNA; high values mean tight binding
Conditions in all cases: ssRNA
[1] = target: T1, RBM12(3) (Homo sapiens, UniProt Q9NTZ6)
T1 sequence: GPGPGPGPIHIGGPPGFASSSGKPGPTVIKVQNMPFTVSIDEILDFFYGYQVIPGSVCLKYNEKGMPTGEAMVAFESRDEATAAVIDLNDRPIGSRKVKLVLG

[2] = target: T2, RBM41 (Homo sapiens, UniProt Q96IZ5)
T2 sequence: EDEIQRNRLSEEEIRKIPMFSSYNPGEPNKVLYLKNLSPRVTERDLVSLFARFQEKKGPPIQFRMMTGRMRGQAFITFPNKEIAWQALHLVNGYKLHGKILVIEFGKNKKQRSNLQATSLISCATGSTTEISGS

[3] = target: T3, RBM15 (Homo sapiens, UniProt Q96T37)
T3 sequence: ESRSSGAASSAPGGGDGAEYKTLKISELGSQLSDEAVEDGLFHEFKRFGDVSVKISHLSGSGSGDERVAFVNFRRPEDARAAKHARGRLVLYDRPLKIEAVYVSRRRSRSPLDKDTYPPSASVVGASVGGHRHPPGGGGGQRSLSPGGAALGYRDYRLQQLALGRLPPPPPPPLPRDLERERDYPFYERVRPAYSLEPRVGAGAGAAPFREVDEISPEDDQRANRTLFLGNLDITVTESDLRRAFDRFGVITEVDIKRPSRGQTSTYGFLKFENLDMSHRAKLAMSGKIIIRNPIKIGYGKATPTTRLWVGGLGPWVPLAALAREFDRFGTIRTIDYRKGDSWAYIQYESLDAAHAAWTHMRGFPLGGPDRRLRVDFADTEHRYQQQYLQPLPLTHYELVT

[4] = target: ASCC1 (Homo sapiens, UniProt Q8N9N2)
[5] = target: T4, TDRKH(1-2) (Homo sapiens, UniProt Q9Y2W6)
T4 sequence: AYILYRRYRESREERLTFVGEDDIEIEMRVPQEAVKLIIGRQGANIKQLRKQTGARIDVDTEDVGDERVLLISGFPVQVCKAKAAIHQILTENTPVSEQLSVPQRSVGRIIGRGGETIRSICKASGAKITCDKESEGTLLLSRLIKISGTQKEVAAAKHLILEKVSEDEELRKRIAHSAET

[6] = target: T5, RBMS1 (Homo sapiens, UniProt P29558)
T5 sequence: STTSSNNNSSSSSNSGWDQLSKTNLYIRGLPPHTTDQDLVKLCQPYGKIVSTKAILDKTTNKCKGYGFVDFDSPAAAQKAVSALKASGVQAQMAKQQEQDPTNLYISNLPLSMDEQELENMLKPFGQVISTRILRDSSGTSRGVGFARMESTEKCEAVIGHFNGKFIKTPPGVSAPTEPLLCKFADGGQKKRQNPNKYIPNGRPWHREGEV

[7] = target: T6, RBM15B (Homo sapiens, UniProt Q8NDT2)
T6 sequence: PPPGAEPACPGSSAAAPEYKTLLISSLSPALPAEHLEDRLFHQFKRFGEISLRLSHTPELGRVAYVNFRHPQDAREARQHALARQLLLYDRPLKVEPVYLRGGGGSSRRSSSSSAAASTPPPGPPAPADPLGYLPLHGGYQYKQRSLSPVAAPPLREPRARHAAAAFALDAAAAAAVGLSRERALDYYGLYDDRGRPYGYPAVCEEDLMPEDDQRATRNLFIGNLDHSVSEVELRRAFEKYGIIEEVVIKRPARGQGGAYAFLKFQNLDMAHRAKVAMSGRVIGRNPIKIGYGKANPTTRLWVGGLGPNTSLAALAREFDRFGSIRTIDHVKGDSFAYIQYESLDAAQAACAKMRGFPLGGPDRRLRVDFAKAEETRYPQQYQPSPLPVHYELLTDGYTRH

[8] = target: RBMY1C (Homo sapiens, UniProt P0DJD4)
[9] = target: T7, SF1 (Homo sapiens, UniProt Q15637)
T7 sequence: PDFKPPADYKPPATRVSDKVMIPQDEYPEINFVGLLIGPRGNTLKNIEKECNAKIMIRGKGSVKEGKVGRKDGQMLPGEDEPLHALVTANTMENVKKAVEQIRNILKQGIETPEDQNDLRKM

[10] = target: THOC4 (Homo sapiens, UniProt Q86V81)

Sequence of RBMY1C (P0DJD4 1-110): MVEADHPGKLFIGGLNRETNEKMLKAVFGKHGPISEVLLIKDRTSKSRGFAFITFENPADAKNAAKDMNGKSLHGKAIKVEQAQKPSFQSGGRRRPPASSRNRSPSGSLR
Sequence of ASCC1 (Q8N9N2 79-168): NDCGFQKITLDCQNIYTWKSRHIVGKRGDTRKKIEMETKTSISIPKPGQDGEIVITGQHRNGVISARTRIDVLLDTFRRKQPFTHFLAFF

Row | Sequence | binding signal [1] | binding signal [2] | binding signal [3] | binding signal [4] | binding signal [5] | binding signal [6] | binding signal [7] | binding signal [8] | binding signal [9] | binding signal [10]
1 | UGAGGUAGUAGGUUGUAUGGUU | 35.9 ± 0.728 fluorescence intensity | 350 ± 12.9 fluorescence intensity | 537 ± 29.7 fluorescence intensity | 22.5 ± 1.64 fluorescence intensity | 45.7 ± 2.46 fluorescence intensity | 316 ± 53.1 fluorescence intensity | 309 ± 16.6 fluorescence intensity | 1200 ± 27.5 fluorescence intensity | 24.7 ± 4.35 fluorescence intensity | 91.8 ± 21.8 fluorescence intensity
2 | AGAGGUAGUAGGUUGCAUAGUU | 26.4 ± 4.72 fluorescence intensity | 818 ± 64.1 fluorescence intensity | 525 ± 1.24 fluorescence intensity | 24.9 ± 3.57 fluorescence intensity | 29.6 ± 0.502 fluorescence intensity | 365.1 ± 1.24 fluorescence intensity | 242 ± 10.9 fluorescence intensity | 1860 ± 11.9 fluorescence intensity | – | 49.2 ± 7.5 fluorescence intensity
3 | CAGUGCAAUGAUGAAAGGGCAU | 27.1 ± 4.43 fluorescence intensity | 284 ± 7.83 fluorescence intensity | 315.16 ± 0.212 fluorescence intensity | – | 40.4 ± 7.05 fluorescence intensity | 166 ± 3.01 fluorescence intensity | 128 ± 12.3 fluorescence intensity | 1150 ± 31.6 fluorescence intensity | 107.4 ± 0.728 fluorescence intensity | 40.5 ± 0.424 fluorescence intensity
4 | UGAGGUAGUAGGUUGUAUAGUU | – | 45.9 ± 18.9 fluorescence intensity | 82.1 ± 15.2 fluorescence intensity | – | – | 78.2 ± 3.38 fluorescence intensity | 42.7 ± 8.55 fluorescence intensity | 643 ± 42.4 fluorescence intensity | – | –
5 | UGAGGUAGUAGGUUGUGUGGUU | 44.9 ± 5.61 fluorescence intensity | 435 ± 24.3 fluorescence intensity | 501 ± 99.1 fluorescence intensity | 45.53 ± 0.0141 fluorescence intensity | 93.1 ± 19.1 fluorescence intensity | 341 ± 18.8 fluorescence intensity | 268 ± 141 fluorescence intensity | 1360 ± 26.2 fluorescence intensity | 24.25 ± 0.205 fluorescence intensity | 133 ± 30 fluorescence intensity
6 | UAGCUUAUCAGACUGAUGUUGA | – | – | 134 ± 18.6 fluorescence intensity | – | – | 29.7 ± 0.537 fluorescence intensity | 30.7 ± 4.65 fluorescence intensity | 371 ± 23 fluorescence intensity | – | –
